Entries with a potency or affinity are not part of this list.
Assays:
Klebsiella pneumoniae = conditions: Concentration 20 uM; ASSAY_TEST Inhibition of Bacterial Growth; detection method Absorption (OD600); MEDIA CAMHB; plate type 384well; NBS; CORNING #3640; time 18 hr
Candida albicans = conditions: 20 µM
Cryptococcus neoformans = conditions: Concentration 20 uM; ASSAY_TEST Inhibition of Fungal Growth; detection method Resazurin; Absorption (OD600-OD570); plate type 384well; NBS; CORNING #3640

Row | SMILES | Inhibition (Klebsiella pneumoniae) [%] | Inhibition (Candida albicans) [%] | Inhibition (Cryptococcus neoformans) [%]
1 | Cl.N=C(N)NC(=O)c1nc(Cl)c(N)nc1N.O.O [AMILORIDE HYDROCHLORIDE] | 12.19 | 4.98 | -6.3
2 | CC(COc1ccccc1)N(CCCl)Cc1ccccc1.Cl (stereo not given) [PHENOXYBENZAMINE HYDROCHLORIDE] | 17.18 | 4.97 | -10.83
3 | Brc1c(NC2=NCCN2)ccc2nccnc12 [BRIMONIDINE] | 7.83 | 3.99 | -1.44
4 | O.O=P1(N(CCCl)CCCl)NCCCO1 (stereo not given) [CYCLOPHOSPHAMIDE] | 7.22 | 0.13 | 1.2
5 | C[C@]12CCC(=O)C[C@@H]1CC[C@@H]1[C@@H]2CC[C@@]2(C)[C@H]1CC[C@]2(C)O [MESTANOLONE] | 3.85 | 11.7 | 4.57
6 | COc1ccc(C(CN(C)C)C2(O)CCCCC2)cc1.Cl (stereo not given) [VENLAFAXINE HYDROCHLORIDE] | 15.76 | 3.64 | -9.68
7 | c1ccc2c(c1)Nc1ccccc1S2 [PHENOTHIAZINE] | 1.87 | 4.65 | 6.01
8 | CS(=O)(=O)Nc1ccc(Cc2noc(-c3ccc4[nH]cc(CCN)c4c3)n2)cc1.O.O | 11.61 | 2.75 | -39.59
9 | Br.COc1ccc2c3c1O[C@H]1C[C@@H](O)C=C[C@@]31CCN(C)C2 [GALANTAMINE HYDROBROMIDE] | 16.19 | 3.12 | -5.72
10 | Br.Br.CN1CC[C@]2(c3cccc(O)c3)Cc3nc4ccccc4cc3C[C@H]2C1.O | 12.17 | 0.66 | 2.37
11 | CC[N+](C)(C)c1cccc(O)c1.[Cl-] [EDROPHONIUM CHLORIDE] | 15.01 | 2.22 | -6.73
12 | CC[C@@H](C(N)=O)N1CCCC1=O | 13.35 | 2.36 | -2.67
13 | CC(C)c1cccc(C(C)C)c1O [PROPOFOL] | 12.14 | 2.62 | -1.51
14 | CC(=O)CC(c1ccccc1)c1c([O-])c2ccccc2oc1=O.[Na+] (stereo not given) [WARFARIN SODIUM] | 4.09 | 3.09 | 0.59
15 | CN1CCN(C2=Nc3cc(Cl)ccc3Nc3ccccc32)CC1 [CLOZAPINE] | 8.37 | 0.59 | -5.79
16 | CCCCCNC(=N)N/N=C/c1c[nH]c2ccc(OC)cc12.O=C(O)/C=C\C(=O)O [TEGASEROD MALEATE] | 6.68 | 0.86 | -67.8
17 | Oc1ncnc2[nH]ncc12 [ALLOPURINOL] | 15.5 | 2.36 | -1.92
18 | C=C1C[C@@H]2[C@H](CC[C@]3(C)C(=O)CC[C@@H]23)[C@@]2(C)C=CC(=O)C=C12 [EXEMESTANE] | 6.02 | 5.81 | -8.06
19 | C[N+]1(C)CCC(OC(=O)C(O)(c2ccccc2)C2CCCC2)C1.[Br-] (stereo not given) [GLYCOPYRRONIUM BROMIDE] | 13.34 | 3.65 | -2.52
20 | CN1CC[C@@]23CCCC[C@@H]2[C@@H]1Cc1ccc(O)cc13.O=C(O)C(O)C(O)C(=O)O | 17.43 | 2.27 | -5.99
21 | C[C@]12CC(C=O)=C(O)C[C@@H]1CC[C@@H]1[C@@H]2CC[C@@]2(C)[C@H]1CC[C@]2(C)O | 6.07 | 6.85 | 3.15
22 | Br.COc1ccc2c(c1)[C@]13CCCC[C@@H]1[C@H](C2)N(C)CC3.O [DEXTROMETHORPHAN HYDROBROMIDE] | 8.1 | 2.88 | -7.7
23 | C[C@]12CC[C@H](O)CC1=CC[C@@H]1[C@@H]2CC[C@@]2(C)[C@H]1CC[C@]2(C)O [METHANDRIOL] | 9.75 | 4.69 | 2.63
24 | Cc1cc(NS(=O)(=O)c2ccc(N)cc2)no1 [SULFAMETHOXAZOLE] | 4.09 | 6.42 | 2.83
25 | CN[C@@H]1C[C@@H](c2ccc(Cl)c(Cl)c2)c2ccccc21.Cl [INDATRALINE HYDROCHLORIDE] | -0.11 | 2.5 | -6.06
26 | CC(C(=O)O)c1ccc(-c2ccccc2)c(F)c1 (stereo not given) [FLURBIPROFEN] | 4.59 | 8.89 | -3.5
27 | Cl.O.Oc1ccc2c3c1O[C@H]1c4[nH]c5ccccc5c4C[C@@]4(O)C(C2)N(CC2CC2)CC[C@]314 | -0.12 | 6.31 | -5.72
28 | CN1C(=O)COc2c(C(=O)NC3CN4CCC3CC4)cc(Cl)cc21.Cl (stereo not given) | 10.75 | 2.68 | -3.23

Row | SMILES | Inhibition (Klebsiella pneumoniae) [%] | Inhibition (Candida albicans) [%] | Inhibition (Cryptococcus neoformans) [%]
29 | C[N+]1(C)CCN(c2ccccc2)CC1.[I-] [DIMETHYLPHENYLPIPERAZINIUM IODIDE] | 19.04 | 2.58 | -7.47
30 | CN1[C@@H](CC(=O)c2ccccc2)CCC[C@H]1C[C@H](O)c1ccccc1.Cl [LOBELINE HYDROCHLORIDE] | 19.91 | 2.98 | -5.47
31 | COc1cc(CNC(=O)CCCC/C=C\C(C)C)ccc1O [ZUCAPSAICIN] | 12.92 | 4.72 | -5.9
32 | CC(=O)OCC[N+](C)(C)C.[Cl-] [ACETYLCHOLINE CHLORIDE] | 16.59 | 1.39 | -1.88
33 | C=C(C)[C@@H]1[C@H]2OC(=O)[C@@H]1[C@]1(O)C[C@H]3O[C@]34C(=O)O[C@H]2[C@]14C.CC(C)(O)[C@@H]1[C@H]2OC(=O)[C@@H]1[C@]1(O)C[C@H]3O[C@]34C(=O)O[C@H]2[C@]14C | 10.94 | 2.79 | -5.47
34 | CC(C)NCC(O)COc1cccc2[nH]ccc12 (stereo not given) [PINDOLOL] | 17.1 | 3.5 | -9.82
35 | Cl.NCC(O)c1ccc(O)c(O)c1 (stereo not given) | 15.27 | 4.08 | -2.98
36 | Cl.O=C1c2cccc3c2[C@H](CCC3)CN1[C@@H]1CN2CCC1CC2 [PALONOSETRON HYDROCHLORIDE] | 8.73 | 2.55 | -0.6
37 | C#C[C@]1(O)CC[C@H]2[C@@H]3CCC4=CC(=O)CC[C@@H]4[C@H]3CC[C@@]21C [NORETHINDRONE] | 6.67 | 4.82 | 0.28
38 | CN1CCC[C@H]1c1cccnc1 [NICOTINE] | -4.81 | 1.61 | -2.7
39 | Cc1c(O)c(=O)ccn1C [DEFERIPRONE] | 3.55 | 4.97 | -5.92
40 | CC[C@]1(O)CC[C@H]2[C@@H]3CCC4=CCCC[C@@H]4[C@H]3CC[C@@]21C [ETHYLESTRENOL] | 4.45 | 4.07 | -2.32
41 | CN(C)CCC=C1c2ccccc2CCc2ccccc21.Cl [AMITRIPTYLINE HYDROCHLORIDE] | 11.13 | 3.15 | -4.46
42 | CN1[C@@H]2CC[C@H]1C[C@@H](OC(=O)c1c[nH]c3ccccc13)C2.Cl | 15.9 | 3.12 | -7.07
43 | CN(C)C(=O)C(CCN1CCC(O)(c2ccc(Cl)cc2)CC1)(c1ccccc1)c1ccccc1.Cl [LOPERAMIDE HYDROCHLORIDE] | 11.49 | 2.32 | -15.04
44 | CC(O)(CS(=O)(=O)c1ccc(F)cc1)C(=O)Nc1ccc(C#N)c(C(F)(F)F)c1 (stereo not given) [BICALUTAMIDE] | 7.16 | -0.48 | -5.03
45 | NC(=O)C[S+]([O-])C(c1ccccc1)c1ccccc1 (stereo not given) [MODAFINIL] | 7.6 | 2.96 | -0.59
46 | COC(=O)C1=C(C)NC(C)=C(C(=O)OC)C1c1ccccc1[N+](=O)[O-] [NIFEDIPINE] | 22.28 | 4.72 | -4.99
47 | Nc1nc(F)nc2c1ncn2[C@@H]1O[C@H](CO)[C@@H](O)[C@@H]1O [FLUDARABINE] | 6.42 | 0.49 | -5.72
48 | CC[C@@H]1/C=C/C=C/C[C@H](C)[C@@H](O)[C@](C)(O)C(=O)[C@H](C)[C@@H](O)[C@H](C)C(=O)[C@H](C)[C@@H](O)[C@H](C)/C=C/C(=O)O[C@H]2[C@@H](C)[C@@H](CC1)O[C@@]1(CC[C@@H](C)[C@@H](C[C@H](C)O)O1)[C@@H]2C | 17.55 | 5.45 | -9.53
49 | O=C1CN=C(c2ccccc2)c2cc([N+](=O)[O-])ccc2N1 [NITRAZEPAM] | 13.18 | 3.29 | 1.38
50 | CN/C(=N\CCSCc1nc[nH]c1C)NC#N [CIMETIDINE] | 3.14 | 3.16 | 2.1
51 | Cl.O[C@@H]1CCCC[C@H]1N1CCC(c2ccccc2)CC1 | 4.06 | 3.46 | -7.38
52 | COc1cc2c(cc1OC)[C@@]13CCN4CC5=CCO[C@H]6CC(=O)N2[C@H]1[C@H]6[C@H]5C[C@H]43 [BRUCINE] | 6.18 | 2.36 | -1.81
53 | CN(C)CCc1c[nH]c2ccc(C[C@H]3COC(=O)N3)cc12 [ZOLMITRIPTAN] | 7.51 | 2.65 | 0.25
54 | CCOC(=O)c1cncn1[C@H](C)c1ccccc1 [ETOMIDATE] | 12.64 | 0.03 | 0.21
55 | CN1C(=O)CN=C(c2ccccc2)c2cc(Cl)ccc21 [DIAZEPAM] | 10.3 | 2.62 | -1.5
